Values joined by “and” are separate entries in the source; they are usually repeats but may differ in a detail not shown here. Equal values may be shown once. Records with an inconclusive call do not appear. A call without a number means that no potency is given here. The source holds several records for some structures; these can differ, active in one and inactive in another. Active and inactive are the calls of the source. The call rests on the fitted dose curve; in most records, active means well fitted cell-killing curve with a large enough effect in the repeat runs; inconclusive means weak or mixed curves, or effect the other way; inactive means no such curve, though single readings can be large or run the other way.
Potency means the concentration at half of the fitted maximal effect.

This test is described as follows: qHTS assay for identifying genotoxic compounds that show differential cytotoxicity against isogenic chicken DT40 cell lines with known DNA damage response pathways - wild type cell line (AID 743012). Further: nearly all actives have a fitted effect of over 60% in size. The settings on record: DT40 wild type chicken cells viability, CellTiter-Glo, 40 h; series mostly up to 68.4 µM. Summed up:
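Viability by ATP luminescence (CellTiter-Glo, 30 min RT) after 40 h compound treatment at 37 C/5% CO2, using 300 parental DNA repair-proficient DT40 cells per well.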
As for `CC1(C)[C@H](C(=O)O[C@H](C#N)c2cccc(Oc3ccccc3)c2)[C@@H]1C=C(Br)Br`, the Potency entry was “inactive”.
To `CCC1(C2=NCCN2)Cc2ccccc2O1` (configuration not stated) belongs 5.31 µM (active).
For `C=C(Cl)Cl`, the Potency entry is “inactive”.
Regarding `ClCc1ccccc1Cl`, the Potency entry is “inactive”.
As for `CCC1(CCC(C)C)C(=O)NC(=O)NC1=O`, the Potency entry is “inactive”.
Take `CCCN(CCC)c1c([N+](=O)[O-])cc(C(C)C)cc1[N+](=O)[O-]`: the Potency result is “inactive and 61.1 µM (active)”.
Regarding `CCCCCCCCn1sccc1=O`, the Potency is 4.87 µM (active) and 454 nM (active).
Under `CC(C)(C)CC(C)(C)c1ccc(O)cc1` stands 23.7 µM (active) and 12.2 µM (active).
With `Nc1c(Br)cc(Br)c2c1C(=O)c1ccccc1C2=O`, the Potency entry was “inactive”.
Consider `CC(Oc1cccc(Cl)c1)C(=O)O` (configuration not stated), for which the Potency result is “inactive”.
`N#CC(C#N)=Cc1ccc(O)c(O)c1`: the Potency is 13.3 µM (active).
Regarding `Clc1ccc2ccccc2c1`, the Potency result is “inactive”.
To `CCOC(=O)c1cncn1C(C)c1ccccc1` (configuration not stated) belongs “inactive”; to `Cc1cnc(C2=NC(C)(C(C)C)C(=O)N2)c(C(=O)O)c1` (configuration not stated), “inactive”; to `Cc1nc(N(C)C)nc(OC(=O)N(C)C)c1C`, “inactive”.
Regarding `CCCCCBr`, the Potency entry is “inactive”.
As to `O=C(O)c1cc(Cl)ccc1Cl`, the Potency result was “inactive”.
For the compound `O=C(Cl)OCCOCCOC(=O)Cl`, the Potency entry is “inactive”.
For `CN(C)N`, the Potency entry was “inactive”.
In the case of `C=CCOCC1CO1` (configuration not stated), the Potency entry is “inactive”.
Regarding `C[CH2][Hg][S]c1ccccc1C(=O)O`, the Potency was 376 nM (active) and 172 nM (active).
As for `O=C(O)C(Cl)(Cl)Br`, the Potency entry was “inactive”.
Under `CCC(C)(C)c1ccc(O)c(C(C)(C)CC)c1` stands 24.3 µM (active).
As for `CCC1(CC)C(=O)NC(=O)NC1=O`, the Potency entry is “inactive”.
Under `O=C(N[C@H]1CN2CCC1CC2)c1ccc2c(c1)OCCO2` stands “inactive”; under `O=C1CC[C@@]2(O)[C@H]3Cc4ccc(O)c5c4[C@@]2(CCN3CC2CC2)[C@H]1O5`, “inactive”; under `O=CC=O`, “inactive”.
For the compound `CCOP(=O)(O)C(N)=O`, the Potency result was “inactive”.
With `COCc1cnc(C2=NC(C)(C(C)C)C(=O)N2)c(C(=O)O)c1` (configuration not stated), the Potency entry was “inactive”.
As for `CC(Cl)C(=O)O` (configuration not stated), the Potency entry was “inactive”.
On to `CCCCOC(=O)CCC(=O)OCCCC`, for which the Potency result is “inactive”.
In the case of `O=C(NCNC(=O)NC1C(=O)NC(=O)N1CO)NC1C(=O)NC(=O)N1CO` (configuration not stated), the Potency entry was “inactive”.
For `CCCC[N+](CCCC)(CCCC)CCCC`, the Potency is 4.32 µM (active).
Consider `O=C(O)COc1cc(Cl)c(Cl)cc1Cl`, for which the Potency entry was “inactive”.
Turning to `FC(F)OC(F)(F)C(F)Cl` (configuration not stated), the Potency result is “inactive”.
Consider `NNCCO`, for which the Potency result was “inactive”.
Under `NP(N)(=O)NC(=O)c1ccc(F)cc1` stands “inactive”.
